Laboratory results published in PubChem BioAssay AID504332 (National Center for Advancing Translational Sciences (NCATS), 2011).
Where “and” joins values, the source holds several entries; their conditions need not be identical. Equal entries are not always repeated. Hit rate of the full screen: of about 350,000 compounds, about 31,000 (8.9%) were called active. Roughly 15% stayed inconclusive and do not appear here. Calls come from the whole dose curve; as a rule, active = well fitted inhibition curve with a large enough effect; inconclusive = small, poorly fitted or top-dose-only effect; inactive = no such curve, though single readings can be large or run the other way. The list comes from a sample in which actives are over-represented; it also holds similar structures and randomly drawn compounds. Entries that show only a call come without a potency. Some compounds were tested as several samples or in several runs, with calls that do not always agree.
Note: nearly all actives have a fitted effect of over 75% in size.
Potency is the fitted concentration of half-maximal effect.

What follows are molecules tested against Histone-lysine N-methyltransferase EHMT2 (Homo sapiens) (UniProt Q96KQ7) (assay: qHTS Assay for Inhibitors of Histone Lysine Methyltransferase G9a). Settings: G9a H3K9 monomethylation, AlphaScreen, 2 h; series mostly up to 102 µM.
Histone-lysine N-methyltransferase EHMT2 (Homo sapiens), sequence (Q96KQ7 913-1193 limits assumed): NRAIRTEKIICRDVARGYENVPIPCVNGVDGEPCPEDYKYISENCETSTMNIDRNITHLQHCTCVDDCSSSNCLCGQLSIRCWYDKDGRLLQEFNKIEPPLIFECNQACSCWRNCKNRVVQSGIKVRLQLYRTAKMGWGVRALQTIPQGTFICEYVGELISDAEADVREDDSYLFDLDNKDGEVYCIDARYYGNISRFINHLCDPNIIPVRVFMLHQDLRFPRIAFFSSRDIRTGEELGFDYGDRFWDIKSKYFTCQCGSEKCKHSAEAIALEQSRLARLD
In short: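 Using a bead-based AlphaScreen, monomethylated H3K9 product from 2 h room-temperature reactions (G9a 20 nM, peptide 500 nM, SAM 20 uM) was detected with 0.5 ug/mL rabbit anti-H3K9me1 antibody.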
`c1ccc2sc(C3CCCNC3)nc2c1` (stereo not given) was tested, and the Potency was 44.7 µM (active). In the case of `CCN1CCN(C(=O)Cc2coc3cc(C)cc(C)c23)CC1`, the activity, negative = inhibition is reported as “inactive”. With `CCOC(=O)C1(Cc2ccc(Cl)cc2)CCN(C(C)CCn2cccn2)CC1` (stereo not given) the activity, negative = inhibition was “inactive”. `CN1CCC(OC(=O)c2cccc(F)c2)CC1` was tested, and the activity, negative = inhibition was “inactive”. `Cc1nnc(NC(=O)c2cccn(Cc3cccc(F)c3)c2=O)s1` was tested, and the activity, negative = inhibition was 12.5% [at 59 µM] (inactive). In the case of `C[C@H]1CC[C@@]2(NC1)O[C@@H]1C[C@H]3[C@@H]4CC=C5C[C@@H](O)CC[C@]5(C)[C@@H]4CC[C@]3(C)[C@@H]1[C@@H]2C`, the activity, negative = inhibition is reported as 18.8% [at 21.5 µM] (inactive). For `Cc1cc(-c2n[nH]c(=S)n2-c2ccc(C)c(C)c2)no1`, the Potency was 2.51 µM (active). `Cc1cccc(-n2c(O)c(C=NC34CN5CN(CN(C5)C3)C4)c(=O)[nH]c2=O)c1` was tested, and the Potency was 50.1 µM (active). For `O=C(c1cc(S(=O)(=O)N2CCOCC2)ccc1F)N1CCC2(CC1)OCCO2`, the activity, negative = inhibition was -11% [at 12.7 µM] (inactive). With `OCC#CC[N+]1(CC#Cc2ccccc2)CCCC1` the activity, negative = inhibition was “inactive”. `COC(=O)C1=C(c2ccccc2OCc2ccccc2)C[C@@H]2CC[C@H]1N2C(=O)NCc1ccc(OC)cc1` was tested, and the activity, negative = inhibition was -7.46% [at 2.33 µM] (inactive). In the case of `Cc1ccc(-n2c(O)c(C=NCC3CCCO3)c(=O)[nH]c2=O)c(C)c1` (stereo not given), the activity, negative = inhibition is reported as 48.7% [at 12.7 µM] (inactive). `Cc1cccc(OP(=O)(Oc2cccc(C)c2)OC(c2ccccc2)C(F)(F)F)c1` (stereo not given) was tested, and the activity, negative = inhibition was “inactive”. For `CCCCC/C=C\C/C=C\C/C=C\CCCCCCC(=O)NCCO`, the activity, negative = inhibition was “inactive”. In the case of `O=C(CCN1CCCCC1)NCC(=O)Nc1ccc(Br)cc1C(=O)c1ccccc1`, the activity, negative = inhibition is reported as “inactive”. In the case of `C=Cn1ccnc1P(=S)(c1cc(N(CC)CC)ns1)c1nccn1C=C`, the activity, negative = inhibition is reported as “inactive”. With `CCN(CC)C(=O)c1ccc(NC(=O)c2cc(-n3cnnc3)ccc2Cl)cc1` the activity, negative = inhibition was -47.2% [at 12.7 µM] (inactive). `NC(=O)Nc1cccc(C(F)(F)F)c1` was tested, and the activity, negative = inhibition was 2.76% [at 59 µM] (inactive). With `Cc1ccc(-n2c(-c3ccc([N+](=O)[O-])cc3)nc3ccccc3c2=O)cc1` the activity, negative = inhibition was “inactive”. `O=c1c2ccccc2nc(-c2ccco2)n1-c1ccc(Br)cn1` was tested, and the activity, negative = inhibition was “inactive”. For `c1ccc(N2CC[C@@]3(CCCNC3)C2)nc1`, the activity, negative = inhibition was -39.9% [at 12.7 µM] (inactive). For `O=C1c2ccccc2NC(c2ccccc2O)N1NS(=O)(=O)c1ccccc1` (stereo not given), the activity, negative = inhibition was “inactive”. With `O=C(N/N=C/c1c(O)n(Cc2ccccc2)c(=O)[nH]c1=O)c1ccccc1` the activity, negative = inhibition was -11.3% [at 59 µM] (inactive). With `CN(C)P(=S)(Nc1ccccc1)C(Cl)(Cl)Cl` (stereo not given) the activity, negative = inhibition was “inactive”. For `COc1ccc(C(=O)C2CN(C)CC2C(=O)c2ccc(OC)cc2)cc1` (stereo not given), the activity, negative = inhibition was “inactive”. `CN[C@@H]1C[C@H]2O[C@@](C)([C@@H]1OC)n1c3ccccc3c3c4c(c5c6ccccc6n2c5c31)C(=O)NC4` was tested, and the activity, negative = inhibition was “inactive”. With `CC(=O)N1CN2CN(C(C)=O)CC(C(=O)c3ccc(Br)cc3)(C2)C1` the activity, negative = inhibition was “inactive”. For `CN(c1ccccc1)c1ccc([N+](=O)[O-])c2nonc12`, the Potency was 15.8 µM (active). In the case of `CCN(CC)P(=O)(Oc1cccc(C)c1)N(CC)CC`, the activity, negative = inhibition is reported as “inactive”. With `CC1C2Cn3c(nc4ccccc43)C1N(C)O2` (stereo not given) the activity, negative = inhibition was 11.2% [at 12.7 µM] (inactive). With `CC1=CC(=Cc2sc3ccccc3[n+]2C)C=C(C)O1` the Potency was 50.1 µM (active). For `O=C(CN1CCCC1=O)NCCc1ccccc1`, the activity, negative = inhibition was 27.1% [at 12.7 µM] (inactive). In the case of `c1csc(CN2CC3(CCNCC3)C2)n1`, the activity, negative = inhibition is reported as -16.9% [at 12.7 µM] (inactive). With `Cc1cc(C)cc(NC(=S)NC2CC3CCCC(C2)N3Cc2cccs2)c1` (stereo not given) the activity, negative = inhibition was “inactive”. In the case of `CCOC(=O)C(NS(=O)(=O)c1ccc(C)cc1)(C(F)(F)F)P(=O)(OCC(C)C)OCC(C)C` (stereo not given), the Potency is reported as 7.08 µM (active). For `CC(C)c1c(CN(C)C(C)Cc2ccccc2)n(C)n(-c2ccccc2)c1=O` (stereo not given), the activity, negative = inhibition was 6.73% [at 59 µM] (inactive). For `CC(c1ccccc1)(c1ccccc1)c1ccncc1`, the activity, negative = inhibition was “inactive”. With `CNC(=S)N/N=C1\C2CN3CCN(C2)CC1(c1ccccc1)C3` the activity, negative = inhibition was “inactive”. In the case of `CCOC(=O)C1SC2(C(F)(F)C(F)F)CC1(O)c1c(c(OC)c3occc3c1OC)O2` (stereo not given), the activity, negative = inhibition is reported as “inactive”. `C=CCN1C(=O)C2(C(C(=O)OCC)=C(N)Oc3c2c(=O)oc2ccccc32)c2ccccc21` (stereo not given) was tested, and the activity, negative = inhibition was “inactive”. In the case of `c1cc2c(cc1[C@H]1OC[C@H]3[C@@H]1CO[C@@H]3c1ccc3c(c1)OCO3)OCO2`, the activity, negative = inhibition is reported as “inactive”. In the case of `CN1CCN(c2cc(N3CCNCC3)ccc2[N+](=O)[O-])CC1`, the activity, negative = inhibition is reported as “inactive”. In the case of `O=C1NC(=O)N(CCc2ccc(F)cc2)C(=O)/C1=C/C=C/c1ccccc1`, the Potency is reported as 70.8 µM (active). With `COc1cccc(-c2nc3ccc(N4CCN(C)CC4)cc3[nH]2)c1` the Potency was 44.7 µM (active). With `CC(=O)Nc1ccccc1C(=O)OCC(=O)c1cccc2ccccc12` the activity, negative = inhibition was 2.62% [at 59 µM] (inactive). For `Fc1cccc(F)c1CN1CCN(Cc2c(F)cccc2F)CC1`, the activity, negative = inhibition was -4.67% [at 59 µM] (inactive). For `COc1ccc(CCn2c(O)c(C=NC3CC3)c(=O)[nH]c2=O)cc1OC`, the activity, negative = inhibition was 2.41% [at 59 µM] (inactive). For `O=[N+]([O-])c1cnc2ccc3ccccc3c2c1`, the Potency was 50.1 µM (active). `O=C(CCC(=O)N1C[C@H]2C[C@@H](C1)c1cccc(=O)n1C2)NCc1ccccc1C(F)(F)F` was tested, and the activity, negative = inhibition was 12.2% [at 0.501 µM] (inactive). For `CC[N+]1(C)CCCC(OC(=O)C(O)(c2ccccc2)c2ccccc2)C1` (stereo not given), the activity, negative = inhibition was “inactive”. With `C=CCN(CC=C)C(=O)Nc1ccc(OCC)cc1` the activity, negative = inhibition was “inactive”. In the case of `Cc1ccc(N2C(=O)NC(=O)C(CCc3ccncc3)(Cc3cccc(Cl)c3Cl)C2=O)cc1` (stereo not given), the activity, negative = inhibition is reported as “inactive”. For `CN(C)CCN(CC1CCCN(Cc2ccccc2F)C1)C(=O)Cc1ccc(F)c(F)c1` (stereo not given), the activity, negative = inhibition was “inactive”. In the case of `Cc1cc(C(=O)OCC(=O)Nc2c(F)cccc2F)c(C)n1C1CC1`, the activity, negative = inhibition is reported as “inactive”. For `COc1ccc(CNCCc2ccc3c(c2)OCO3)c(OC)c1OC`, the Potency was 8.91 µM (active). `CCN1CCN(c2nc3c(c(=O)[nH]2)CCC3)CC1` was tested, and the activity, negative = inhibition was “inactive”. For `CC(C)c1ccc(OCC(=O)N2CCCN(C)CC2)cc1`, the activity, negative = inhibition was “inactive”. For `COc1ccccc1CN1CCN(C(=O)Cc2ccccc2)CC1`, the Potency was 17.8 µM (active). With `c1ccc(CCNC2CCCCCC2)cc1` the Potency was 7.08 µM (active). For `Cc1nn(Cc2ccccc2Cl)c(Cl)c1C(=O)OC(C(=O)NC(N)=O)C(C)C` (stereo not given), the activity, negative = inhibition was “inactive”. For `CC(=O)NBr`, the activity, negative = inhibition was “inactive”. With `COC(=O)C1=C(c2ccc(F)cc2OCc2ccccc2)C[C@@H]2CC[C@H]1N2C(=O)NCc1ccc(Cl)cc1` the activity, negative = inhibition was 8.03% [at 2.33 µM] (inactive). With `COC(=O)C1=C(c2c(C)noc2C)C[C@@H]2CC[C@H]1N2C(=O)NCc1ccc2c(c1)OCO2` the activity, negative = inhibition was -4.27% [at 0.501 µM] (inactive). For `C=CCN1CCC2(C)c3cc(O)ccc3CC1[C@@H]2C` (stereo not given in full), the activity, negative = inhibition was “inactive”. In the case of `Cc1ccc(-n2c(/C=C/c3cccc(C(F)(F)F)c3)nc3ccccc3c2=O)cc1`, the activity, negative = inhibition is reported as “inactive”. For `c1ccc2c(c1)[I+]c1ccccc1-2`, the activity, negative = inhibition was -19.1% [at 12.7 µM] (inactive). With `Fc1ccc(N2CCN(Cc3ccc4c(c3)OCO4)CC2)cc1` the Potency was 8.91 µM (active). With `C[N+]1(C)CCOC(O)(c2ccc(-c3ccc(C4(O)C[N+](C)(C)CCO4)cc3)cc2)C1` (stereo not given) the Potency was “inactive and 50.1 µM (active) and 20 µM (active)”. For `CC(C)Nc1nc(Cl)nc(NC(C)C)n1`, the activity, negative = inhibition was “inactive”. `NC(=O)Cn1cc(C(=O)c2ccccc2F)c2ccccc21` was tested, and the activity, negative = inhibition was “inactive”. In the case of `CCOC(=O)CC1=C(C(=O)OCC)C2(C(=O)N1)C(C(=O)OC)=C(N)Oc1ccccc12` (stereo not given), the activity, negative = inhibition is reported as “inactive”. `CCOP(=O)(OCC)C(O)c1ccc(OC)cc1OC` (stereo not given) was tested, and the activity, negative = inhibition was “inactive”. With `O=C1/C(=C\c2ccc3c(c2)OCO3)N2CCC1CC2` the activity, negative = inhibition was “inactive”. With `CCN1CCN(c2ccc([N+](=O)[O-])cc2C#N)CC1` the activity, negative = inhibition was “inactive”. For `CC(C)n1c(=O)c(C=Nc2ccc(Br)cc2)c(O)n(Cc2ccco2)c1=O`, the activity, negative = inhibition was “inactive”. For `CCCCCCCCc1[se]c2ccccc2c1Br`, the activity, negative = inhibition was “inactive”. `CN1CCc2nc(SC(C(=O)O)c3ccccc3)c(C#N)c(-c3cccs3)c2C1` (stereo not given) was tested, and the Potency was 31.6 µM (active). With `O=Cc1cn(Cc2ccc(F)cc2Cl)c2ccccc12` the activity, negative = inhibition was “inactive”. With `CN(C)C(=O)Oc1cc(OC(=O)N(C)C)cc(C(O)CNC(C)(C)C)c1` (stereo not given) the activity, negative = inhibition was “inactive”. With `COc1ccccc1-c1[se]c2ccccc2c1I` the activity, negative = inhibition was “inactive”. With `N#CC1=C(N)Oc2c(c(=O)oc3ccccc23)C1c1ccccc1OC(=O)c1cccs1` (stereo not given) the activity, negative = inhibition was “inactive”. `O=C(COC(=O)Cc1ccccc1)Nc1ccc(F)cc1` was tested, and the activity, negative = inhibition was “inactive”. For `Cn1cc(C(=O)OCC(=O)N2CCCC2)c2ccccc21`, the activity, negative = inhibition was 17.1% [at 12.7 µM] (inactive). `COC(=O)C1=C(c2ccc3ccccc3c2)C[C@@H]2CC[C@H]1N2C(=O)NCCO` was tested, and the activity, negative = inhibition was 26.7% [at 2.33 µM] (inactive). `Fc1ccc(C2N3CCCN23)cc1` (stereo not given) was tested, and the activity, negative = inhibition was “inactive”. `COC(=O)C1=C(c2ccc(Cl)c(C(F)(F)F)c2)C[C@@H]2CC[C@H]1N2C(=O)NC1CC1` was tested, and the activity, negative = inhibition was 7.94% [at 0.501 µM] (inactive). In the case of `COc1ccc(Br)cc1CNCCc1cccc(Cl)c1`, the Potency is reported as 20 µM (active). For `O=C(Nc1cccc(OC(=O)N2CCCCC2)c1)N1CCOCC1`, the activity, negative = inhibition was “inactive”. With `CCCC[N+]1(C)C2CC(OC(=O)C(CO)c3ccccc3)CC1C1OC12` (stereo not given) the activity, negative = inhibition was “inactive”. With `CCOC(=O)C1CN(C)CCC1=O` (stereo not given) the activity, negative = inhibition was 26.6% [at 2.33 µM] (inactive). For `CN(C)C(=O)Oc1cc(=O)n2c3c(cccc13)CCC2`, the activity, negative = inhibition was “inactive”. For `COc1cc2c(cc1OC)[C@@H]1C(=O)c3ccc(O)c(CC=C(C)C)c3OC1CO2` (stereo not given in full), the activity, negative = inhibition was -32.8% [at 2.33 µM] (inactive). In the case of `Cc1nc2ccc(N3CCN(C)CC3)cc2nc1C`, the activity, negative = inhibition is reported as “inactive”. For `Cc1cc2ccccn2c1C(C[N+](=O)[O-])c1c(F)cccc1Cl` (stereo not given), the Potency was 44.7 µM (active). With `COc1ccc2c(c1O)-c1cccc3c1[C@@H](C2)N(C)CC3` the Potency was 7.94 µM (active).
